The structures appear in SMILES notation. Active and inactive are the calls of the source. Calls come from the whole dose curve; as a rule, active = well fitted activation curve with a large enough effect in the repeat runs; inconclusive = weak or mixed curves; inactive = flat fitted curve, though single readings scatter.
% is set by controls: 0 for no effect and ±100 for the full control effect.

KiSS-1 receptor (Homo sapiens), sequence (Q969F8 whole entry, looked up): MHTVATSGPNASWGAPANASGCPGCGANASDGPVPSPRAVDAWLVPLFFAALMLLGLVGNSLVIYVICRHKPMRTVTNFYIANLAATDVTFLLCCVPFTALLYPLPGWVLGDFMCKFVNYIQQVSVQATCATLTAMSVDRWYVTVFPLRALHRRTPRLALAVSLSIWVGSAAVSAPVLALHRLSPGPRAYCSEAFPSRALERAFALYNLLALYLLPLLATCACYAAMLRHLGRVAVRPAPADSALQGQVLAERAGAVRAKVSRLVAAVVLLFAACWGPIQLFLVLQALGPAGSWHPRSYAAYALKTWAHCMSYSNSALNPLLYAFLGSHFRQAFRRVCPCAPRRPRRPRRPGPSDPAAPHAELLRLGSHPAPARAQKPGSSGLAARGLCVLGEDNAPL

In this experiment the target is KiSS-1 receptor (Homo sapiens) (UniProt Q969F8). Briefly: Human kisspeptin (KISS1R) small molecule agonists, calcium flux assay in KISS1R-HEK293 cells (AID 1920064). The settings on record: KISS1R-HEK293, calcium flux fluorescence, agonist; series mostly up to 76.8 µM. An excerpt:
National Center for Advancing Translational Sciences [NCATS]
Division of Preclinical Innovation [DPI]
U.S. Environmental Protection Agency [EPA]
National Institutes of Environmental Health Sciences [NIEHS]
National Toxicology Program [NTP]
U.S. Food and Drug Administration [FDA]
Kisspeptin and its receptor KISS1R play key roles in mammalian reproduction due to their involvement in the onset of puberty and control of the hypothalamic-pituitary-gonadal axis such as regulates GnRH release from the hypothalamus. The kisspeptin/KISS1R system also plays a direct role in peripheral organs (including the ovary, testis, uterus, and placenta) and is implicated in reproductive diseases such as miscarriage and polycystic ovary syndrome (PCOS). Abnormal KISS1R activity is associated with abnormal puberty, infertility, endometriosis, and hormone-dependent tumors. The KISS1 receptor (KISS1R, also called GPR54), a G-protein-coupled receptor (GPCR), acts (through phospholipase C) to increase intracellular inositol trisphosphate and then release intracellular calcium stores. Cell-based KISS1R-HEK293 assay is using HEK293 cells that have been genetically engineered to express the human KISS1R, which activity can be measured by calcium signaling. A compound/drug can activate (agonist) KISS1R that can be monitored by levels of intracellular calcium.
KISS1R-HEK293 cells developed by Codex Corp contain human KISS1R gene, which was stably integrated into HEK 293 cells. The compound activation can be detected by fluorescence intensity via calcium flux assay. This cell line has been used to screen the Tox21 10K compound library to identify agonists of KISS1R.
KISS1R-Hek293 cells were dispensed at 1500 cells/4uL/well in 1536-well black wall/clear bottom plates using a multidrop dispenser. After the assay plates were incubated at a 37 C/5% CO2 incubator for 18 hours, 4 microL of Calcium Dye Solution was added to each well. The plates were incubated at 37 C for 1 hour. And then 23 nL of compounds dissolved in DMSO, positive controls, or DMSO only was transferred to the assay plate by a pin tool station. The fluorescence intensity in the plates was measured using FDSS 7000EX kinetic plate reader with a filter set of Ex/Em=480/540 for 3 min at 1 sec intervals. Each test compound was measured at 15 concentrations and in triplicates.
A general note: A change in cytosolic calcium serves as a functional read-out for many receptors and channels.
With `CC(C)OCC1CO1` (stereo not given), the result was inactive.

As for `OC[C@@H](O)[C@@H](O)CO`, the outcome was inactive. Take `Cc1occc(=O)c1OC(=O)C(C)C`: the result was inactive. As for `C/C=C(\C)C(=O)OCCc1ccccc1`, the result was inactive. On the same count and under the same terms, in the case of `C=CC(C)(O)CCCC(C)CCCC(C)CCCC(C)C` (stereo not given) it was “inactive”. `Cc1ccc2oc(CN(Cc3ccccc3)C(=O)Nc3c(F)cc(F)cc3F)c(-c3ccc(Cl)cc3)c2c1`: the outcome was inactive. Take `CC(Oc1cc(Cl)ccc1Cl)C(=O)O` (stereo not given): the result was inactive.

As to `CC(=O)C(C)=O`, the result was inactive. Regarding `CCCCCCCC/C=C\CCCCCCCCOCCO`, the result was inactive. In the case of `O=P(O)(O)Oc1ccccc1`, the outcome was inactive.

`N#CSCC(=O)O`: the result was inactive. In the case of `CC1=C(C)C(=O)C(C(CCCCCC(=O)O)c2ccccc2)=C(C)C1=O` (stereo not given), the result was inactive. On to `C[C@H]1O[C@H](O[C@H]2[C@H](O)[C@@H](O)[C@@H](O[C@H]3[C@H](O)[C@@H](O)[C@H](O)O[C@@H]3CO)O[C@@H]2CO)[C@H](O)[C@@H](O)[C@@H]1N[C@H]1C=C(CO)[C@@H](O)[C@H](O)[C@H]1O`, for which the result was inactive. The same measure, in the same setting: in the case of `CC(C)(C)c1cc(CCC(=O)NCCCCCCNC(=O)CCc2cc(C(C)(C)C)c(O)c(C(C)(C)C)c2)cc(C(C)(C)C)c1O` it was “inactive”; in that of `CC(C)(C)NCC(O)COc1cccc2c1CCC(=O)N2` (stereo not given), “inactive”; in that of `CCCCCCCCCCCCCc1ccccc1`, “inactive”. As to `Clc1cccnc1`, the outcome was inactive.

For `CCN(CC)CCOC(=O)C1(c2ccccc2)CCCC1`, the outcome was inactive. Still for that read-out and setting: in the case of `O=C1OC(O)C(C(Cl)Cl)=C1Cl` (stereo not given) it was “inactive”; in that of `COc1cc2c(cc1N)oc1ccccc12`, “inactive”. On to `COc1ccc(C)cc1[N+](=O)[O-]`, for which the outcome was inactive.

`CCCCCCCCCCCC[N+](C)(C)CC(=O)[O-]`: the outcome was inactive. The same measure, in the same setting: in the case of `CCOC(=O)[C@H](CCc1ccccc1)N[C@H]1CS[C@H](c2cccs2)CN(CC(=O)O)C1=O` it was “inactive”; in that of `Nc1ccc(C(=O)NCC(=O)O)cc1`, “inactive”; in that of `CC(C)(C)N(CCO)CCO`, “inactive”. `Cc1ccc2nc(N)[nH]c(=O)c2c1Sc1ccncc1`: the outcome was inactive.

On to `COc1cc2c(cc1OC)CN(C(=O)[C@H](C)N[C@@H](CCc1ccccc1)C(=O)O)[C@H](C(=O)O)C2`, for which the result was inactive. With `CN1CCN(CC(=O)N2c3ccccc3C(=O)Nc3cccnc32)CC1`, the activation is 7.1% [at 6.97 µM] (inactive). As for `O=C1NCN(c2ccccc2)C12CCN(CCCC(c1ccc(F)cc1)c1ccc(F)cc1)CC2`, the result was inactive. In the case of `CCCCCCCCCCCc1ccccc1`, the result was inactive. Consider `CC(C)COC(=O)c1ccccc1`, for which the outcome was inactive. As to `O=C(c1ccc(F)cc1)C1CCN(CCn2c(=O)[nH]c3ccccc3c2=O)CC1`, the result was inactive. On the same count and under the same terms, in the case of `NCC1CCC(C(=O)Oc2ccc(CCC(=O)O)cc2)CC1` (stereo not given) it was “inactive”; in that of `CN(C)[C@@H]1C(=O)C(C(=O)NCN2CCCC2)=C(O)[C@@]2(O)C(=O)C3=C(O)c4c(O)cccc4[C@@](C)(O)C3C[C@@H]12` (stereo not given in full), “inactive”; in that of `Cc1c(C(=O)NCCO)[n+](=O)c2ccccc2n1[O-]`, “inactive”. In the case of `COc1ccccc1N1CCN(CCCNc2cc(=O)n(C)c(=O)n2C)CC1`, the result was inactive. As for `N#CSc1ccc(N)c([N+](=O)[O-])c1`, the outcome was inactive.

For `CC1CC(C)C(=O)C1=O` (stereo not given), the result was inactive. For `CCCN(CCC)c1c([N+](=O)[O-])cc(C(F)(F)F)c(N)c1[N+](=O)[O-]`, the result was inactive. For the compound `C=COCC1CCC(CO)CC1` (stereo not given), the result was inactive.

(Values after PubChem BioAssay (Tox21).)
